# This is a sample that favours compounds with a hit; in the whole collection about 12% have one here.
# ALDH1A1 inh: ALDH1A1 (human) enzyme inhibition; Purified ALDH1A1, NADH fluorescence, propionaldehyde substrate; Potency, µM (series often up to 75.3 µM), actives largely listed as inhibitors; actives 7.3% (n = 220,000); active = well fitted inhibition curve with a large enough effect, not every such curve was filed as active; inconclusive = small, poorly fitted or top-dose-only effect, or another doubt; inactive = no such curve, though single readings can be large or run the other way
# Sfp PPTase inh: inhibitors of Bacillus subtilis Sfp phosphopantetheinyl transferase. Q9F4F7. Biochemical Sfp PPTase activity, qHTS. Potency, µM, most hits filed as inhibitors. actives 3.5% (n = 310,000);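 note: the enzyme is Sfp with the accession as filed and its product quenches rhodamine fluorescence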
#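 Compounds were incubated with enzyme (final 15 nM) for 15 min at room temperature before substrate addition started the reaction. Fluorescence at 525 nm excitation, 598 nm emission was recorded immediately and after 30 minutes.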
# RORg inh: inhibitors of mouse ROR gamma transcriptional activity; P51450; Drosophila S2 Gal4-RORgamma UAS-luciferase reporter, 20 h; Potency, µM (series often up to 53.6 µM), most hits filed as inhibitors; actives 5.4% (n = 310,000); note: nearly all actives have a fitted effect of over 60% in size
#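 Using a luciferase readout, inhibitors were identified by reduced reporter activity in Drosophila cells coexpressing a copper-inducible Gal4–ROR gamma fusion and UAS-driven Photinus luciferase, incubated 20 hr after 700 uM copper sulfate.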
# PLK1 PBD inh: inhibitors of human PLK1 polo-box domain binding | P53350 | Plk1 PBD binding of FITC phosphopeptide, fluorescence polarization | Potency, µM, usual class: inhibitors | actives 2.8% (n = 360,000) | AID 720504; note: series mostly up to about 57 µM; nearly all actives have a fitted effect of over 65% in size
# Target sequence (P53350 whole entry, looked up, the tested form may be a part): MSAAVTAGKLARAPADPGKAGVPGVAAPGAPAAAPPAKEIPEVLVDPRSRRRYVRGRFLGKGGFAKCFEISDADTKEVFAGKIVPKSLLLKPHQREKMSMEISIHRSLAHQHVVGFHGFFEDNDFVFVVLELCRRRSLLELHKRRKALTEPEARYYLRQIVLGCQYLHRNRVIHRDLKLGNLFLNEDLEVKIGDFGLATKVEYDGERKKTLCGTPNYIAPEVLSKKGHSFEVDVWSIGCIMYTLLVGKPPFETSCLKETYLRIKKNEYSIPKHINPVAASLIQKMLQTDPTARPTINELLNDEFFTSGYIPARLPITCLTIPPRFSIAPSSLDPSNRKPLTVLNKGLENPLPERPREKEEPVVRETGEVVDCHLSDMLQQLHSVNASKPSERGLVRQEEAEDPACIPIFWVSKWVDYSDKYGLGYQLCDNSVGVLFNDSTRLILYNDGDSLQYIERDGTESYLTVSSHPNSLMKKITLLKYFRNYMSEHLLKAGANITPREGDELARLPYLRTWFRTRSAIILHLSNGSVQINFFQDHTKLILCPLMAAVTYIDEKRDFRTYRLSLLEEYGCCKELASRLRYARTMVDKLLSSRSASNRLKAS
# Gal4-VP16 FLuc: counter-screen for ROR gamma inhibitors: Gal4-VP16 reporter | Drosophila S2 Gal4-VP16 UAS-luciferase, luminescence, 20 h | Potency, µM (titrated, usually from 53.6 µM), most hits filed as inhibitors | actives 3.5% (n = 310,000) | AID 2546;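 note: Gal4-VP16 expression switched on by copper sulfate through the metallothionein promoter; nearly all actives have a fitted effect of over 50% in size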
# Numbers stand for hits; - = inactive; ? = inconclusive; . = no result given; [ ] = dose if it differs, or a comment. Unless noted, calls come from the whole dose curve; as a rule, active = well fitted curve in the direction sought with a large enough effect; inconclusive = small, poorly fitted or top-dose-only effect, or another doubt; inactive = no such curve, though single readings can be large; an effect the other way counts as inactive or inconclusive.
SMILES,ALDH1A1 inh,Sfp PPTase inh,RORg inh,PLK1 PBD inh,Gal4-VP16 FLuc
Cc1ccccc1NC(=O)c1cccc(C(=O)Nc2ccccc2C)n1,.,-,-,-,-
COc1ccc(C2CC(c3ccccc3)n3nnnc3N2)cc1 (centres undefined),?,-,-,-,-
COc1cc(NC(=O)C2CCN(S(=O)(=O)c3ccc(N4CCCC4=O)cc3)CC2)cc(OC)c1,.,-,-,30µM,-
Cc1ccccc1-n1c(C)cc(/C=N/Nc2ccc([N+](=O)[O-])cn2)c1C,?,-,6.3µM,-,5.6µM
COc1cccc(-c2c(C(=O)N/N=C(\C)c3ccco3)nnn2-c2nonc2N)c1,.,-,-,-,-
COC(=O)c1ccccc1NCC(=O)c1ccc(OC)cc1,.,-,-,-,17.8µM
Cc1nccn1CCC(=O)NC1CC(C)(C)Cc2c1cnn2-c1ccccc1 (centres undefined),.,.,.,-,.
OC(c1cc(Cl)cc(Cl)c1)c1ncc(-c2cccc(F)c2)[nH]1 (centres undefined),.,.,.,-,.
Cc1cccc(C(=O)Nc2nnc(-c3ccco3)o2)c1,-,-,0.5µM,-,0.63µM
CCC(c1nnnn1Cc1ccco1)N1CCC(C(N)=O)CC1 (centres undefined),?,-,-,-,-
CC1(C(=O)NCc2ccccc2)CN(S(C)(=O)=O)CC(=O)N1CCc1c[nH]c2ccccc12 (centres undefined),.,.,.,-,.
COc1cc(-c2nc3ccccn3c2/N=C/c2cc(OC)c(OC)c(OC)c2)ccc1O,.,.,.,-,.
CC(=O)Nc1cccc(NC(=O)COc2ccccc2C)c1,.,-,-,-,-
Cc1ccc(S(=O)(=O)N2[C@@H](CCO)OC[C@H]2C(C)C)cc1,.,.,.,-,.
CC(=O)Nc1cccc(-c2ccnc3c2CC(C)(C(=O)NCCC(F)(F)F)O3)c1 (centres undefined),.,.,.,-,.
COc1ccc2c(c1)sc(=N)n2C,20µM,-,-,-,-
Cc1ccccc1-c1nc(-c2ccccn2)no1,-,-,7.1µM,-,7.9µM
NNc1nc(-c2ccccc2)c2cc(Br)ccc2n1,.,-,2.5µM,-,-
COc1ccccc1/C=C\C=N\n1c(-c2ccc(Cl)cc2Cl)n[nH]c1=S,-,-,7.9µM,-,10µM
Cc1cccc(OCC(=O)Nc2ccc(N3CCCC3)cc2)c1C,13µM,?,-,-,-
CCCn1c(=O)c(C(=O)Nc2ccccc2C)c(O)c2ccccc21,.,35.5µM,?,-,-
O=C(CCC(=O)c1ccc(F)cc1)Nc1cccc(Br)c1,.,-,-,-,-
COCCNC(=O)Cn1cc(C(=S)N2CCOCC2)c2ccccc21,32µM,32µM,-,30µM,-[10 µM]
C=CCNC(=S)NNC(=O)c1csc(CC)c1,-,-,-,-,-
Cc1ccc(-n2c(CSc3nc(C)cc(C)n3)nnc2SCC(=O)NCc2ccco2)cc1,-,?,-,-,-
SMILES,ALDH1A1 inh,Sfp PPTase inh,RORg inh,PLK1 PBD inh,Gal4-VP16 FLuc
N=C1/C(=C\c2coc3ccc(O)cc3c2=O)C(=O)N=C2SC=CN12,15.8µM,?,-,-,-
O=C(CCc1ccccc1)N1CCN(c2ccc([N+](=O)[O-])cc2)CC1,2.2µM,-,-,-,-
O=C(O)c1ccc(Nc2nc(-c3cc4ccccc4oc3=O)cs2)cc1O,?,35µM,-,24µM,-
Cc1nc2ccc(C(=O)NCCCn3ccnc3)cn2c1N(C)CC1CCCCC1,.,.,.,-,.
COCCCN1C(=O)C(CC(=O)NC(c2ccccc2)c2ccccc2)CC(C(=O)N2CCOCC2)=C1C (centres undefined),.,.,.,-,.
COC(=O)CSc1nc2c(c(-c3ccc(C)o3)c1C#N)CCCC2,?,50µM,-,-,-
CN(C)c1ncc2nc(CCc3ccccc3)c(=O)n(CCC#N)c2n1,?,-,-,.,-
O=C(CC12CC3CC(CC(C3)C1)C2)NC(=S)Nc1ccc(CN2CCOCC2)cc1,?,-,1.6µM,-,10µM
C=CCNC(=O)c1sc(=S)n(-c2ccc(C(=O)OCC)cc2)c1N,13µM,20µM,-,21µM,-
O=C(c1ccc(CSc2nc3ccncc3[nH]2)cc1)N1CCCCC1,25µM,-,-,-,-
O=C(O)CCc1ccc(-c2ccc(Br)cc2)o1,?,17.8µM,?,?,?
COc1cccc(OCCSc2nc(N)cc(N)n2)c1,-,-,7.9µM,-,6.3µM
Oc1ccc(Nc2nc(-c3ccccc3F)nc3ccccc23)cc1,.,-,-,-,-
Cc1ccc(/C=N/Nc2nncc(-c3ccccc3)n2)o1,-,-,8.9µM,-,13µM
CC1=C(C(=O)N(C(C)C)C(C)C)CC(CC(=O)NCc2cccc3ccccc23)C(=O)N1CCC1=CCCCC1 (centres undefined),.,.,.,-,.
COc1ccccc1-n1cc(-c2ccccc2)c2c(=S)nc[nH]c21,.,-,1µM,-,1µM
CC(=O)C1=C(c2ccc(Br)cc2)C(=O)c2ccccc2C1=O,-,-,14µM,-,6.3µM
COc1ccc(C(=O)N2CCC[C@@]3(CCN(c4cccc(-c5ccccc5)c4)C3)C2)cc1,?,-,-,.,-
CC[C@H](C)[C@H](NC(=O)[C@H](Cc1ccc(O)cc1)NC(=O)[C@@H](NC(=O)[C@H](CCCN=C(N)N)NC(=O)[C@@H](N)CC(=O)O)C(C)C)C(=O)N[C@@H](Cc1cnc[nH]1)C(=O)N1CCC[C@H]1C(=O)N[C@@H](Cc1ccccc1)C(=O)N[C@@H](Cc1cnc[nH]1)C(=O)N[C@@H](CC(C)C)C(=O)O,.,-,-,.,-
CN(Cc1ccc(Cl)cc1)C(=O)CCl,0.5µM,-,?,-,?
CCCOc1cccc(C2C(C(=O)c3cc4ccccc4o3)=C(O)C(=O)N2c2cc(C)on2)c1 (centres undefined),.,-,?,26.7µM,?
O=C(SCc1cccc2ccccc12)c1ccc(Cl)cc1,-[13.5 µM],.,.,.,.
COc1ccccc1-n1cc(-c2ccccc2)[nH]c1=S,.,-,4µM,?,20µM
O=C(NCc1ccco1)c1cccnc1-c1nc2ccccc2s1,8.9µM,22µM,-,24µM,?
Oc1c(C(c2ccccc2)N2CCN(Cc3ccccc3)CC2)sc2ncnn12 (centres undefined),-,-,-,-,-
SMILES,ALDH1A1 inh,Sfp PPTase inh,RORg inh,PLK1 PBD inh,Gal4-VP16 FLuc
COc1ccc(NCc2nnc(SCC(=O)N3CCCc4ccccc43)o2)cc1,?,-,-,-,-
CC(C)c1cc(C(=O)Nc2sc3c(c2C#N)CCC3)no1,18µM,?,-,24µM,-
O=[N+]([O-])c1cc2cccnc2c2ncccc12,-,-,-,-,-
COc1ccc(C(=O)N2CCN(c3ncnc4c(-c5ccccc5)nsc34)CC2)cc1,2.82µM,-,-,-,-
O=C(NCC(=O)N1CCN(C(c2ccccc2)c2ccccc2)CC1)c1ccccc1Br,.,.,.,-,.
O=[N+]([O-])c1ccc(N2CCCC2)cc1N1CCCC1,14.1µM,-,-,-,-
CCOC(=O)C1(Cc2ccccc2Cl)CCN(S(=O)(=O)N(C)C)CC1,8.91µM,-,-,-,?
Cc1ccc2oc(=O)c3c4cc(O)c(O)cc4oc3c2c1,-,-,?,.,-

# Compound activity (PubChem)
